From ChEMBL document CHEMBL1961873, “Compounds: GSK PKIS; Assays: Nanosyn kinase panel” (2012)

How the values were obtained:
[1] = target: Tyrosine-protein kinase receptor UFO (Homo sapiens) (UniProt P30530); conditions: at 1 µM
[2] = target: Tyrosine-protein kinase Blk (Homo sapiens) (UniProt P51451); conditions: at 0.1 µM
[3] = target: Tyrosine-protein kinase Blk (Homo sapiens) (UniProt P51451); conditions: at 1 µM
[4] = target: T1, Cytoplasmic tyrosine-protein kinase BMX (Homo sapiens) (UniProt P51813); conditions: at 0.1 µM
T1 sequence (whole entry): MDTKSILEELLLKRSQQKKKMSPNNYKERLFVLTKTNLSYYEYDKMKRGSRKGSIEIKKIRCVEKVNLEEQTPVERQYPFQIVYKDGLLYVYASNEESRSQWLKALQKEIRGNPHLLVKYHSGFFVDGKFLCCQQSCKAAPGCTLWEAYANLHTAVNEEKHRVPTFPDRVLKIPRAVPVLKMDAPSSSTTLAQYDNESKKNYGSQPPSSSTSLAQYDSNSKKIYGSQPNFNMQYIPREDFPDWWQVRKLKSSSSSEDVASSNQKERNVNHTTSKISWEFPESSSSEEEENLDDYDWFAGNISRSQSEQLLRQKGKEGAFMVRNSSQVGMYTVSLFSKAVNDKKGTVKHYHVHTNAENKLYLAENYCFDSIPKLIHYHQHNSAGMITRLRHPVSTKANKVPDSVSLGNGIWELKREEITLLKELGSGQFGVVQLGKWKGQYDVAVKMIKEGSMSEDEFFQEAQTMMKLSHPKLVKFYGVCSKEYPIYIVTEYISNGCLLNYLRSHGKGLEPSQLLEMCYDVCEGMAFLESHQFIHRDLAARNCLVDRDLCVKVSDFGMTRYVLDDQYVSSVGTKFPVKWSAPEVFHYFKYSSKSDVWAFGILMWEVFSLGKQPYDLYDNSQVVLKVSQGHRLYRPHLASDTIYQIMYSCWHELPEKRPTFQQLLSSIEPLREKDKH

[5] = target: T1, Cytoplasmic tyrosine-protein kinase BMX (Homo sapiens); conditions: at 1 µM
[6] = target: Protein-tyrosine kinase 6 (Homo sapiens) (UniProt Q13882); conditions: at 0.1 µM
[7] = target: Protein-tyrosine kinase 6 (Homo sapiens) (UniProt Q13882); conditions: at 1 µM
[8] = target: Tyrosine-protein kinase BTK (Homo sapiens) (UniProt Q06187); conditions: at 0.1 µM
[9] = target: Tyrosine-protein kinase BTK (Homo sapiens) (UniProt Q06187); conditions: at 1 µM
[10] = target: Tyrosine-protein kinase CSK (Homo sapiens) (UniProt P41240); conditions: at 0.1 µM
[11] = target: Tyrosine-protein kinase CSK (Homo sapiens) (UniProt P41240); conditions: at 1 µM
[12] = target: T2, Discoidin domain-containing receptor 2 (Homo sapiens) (UniProt Q16832); conditions: at 0.1 µM
T2 sequence (whole entry): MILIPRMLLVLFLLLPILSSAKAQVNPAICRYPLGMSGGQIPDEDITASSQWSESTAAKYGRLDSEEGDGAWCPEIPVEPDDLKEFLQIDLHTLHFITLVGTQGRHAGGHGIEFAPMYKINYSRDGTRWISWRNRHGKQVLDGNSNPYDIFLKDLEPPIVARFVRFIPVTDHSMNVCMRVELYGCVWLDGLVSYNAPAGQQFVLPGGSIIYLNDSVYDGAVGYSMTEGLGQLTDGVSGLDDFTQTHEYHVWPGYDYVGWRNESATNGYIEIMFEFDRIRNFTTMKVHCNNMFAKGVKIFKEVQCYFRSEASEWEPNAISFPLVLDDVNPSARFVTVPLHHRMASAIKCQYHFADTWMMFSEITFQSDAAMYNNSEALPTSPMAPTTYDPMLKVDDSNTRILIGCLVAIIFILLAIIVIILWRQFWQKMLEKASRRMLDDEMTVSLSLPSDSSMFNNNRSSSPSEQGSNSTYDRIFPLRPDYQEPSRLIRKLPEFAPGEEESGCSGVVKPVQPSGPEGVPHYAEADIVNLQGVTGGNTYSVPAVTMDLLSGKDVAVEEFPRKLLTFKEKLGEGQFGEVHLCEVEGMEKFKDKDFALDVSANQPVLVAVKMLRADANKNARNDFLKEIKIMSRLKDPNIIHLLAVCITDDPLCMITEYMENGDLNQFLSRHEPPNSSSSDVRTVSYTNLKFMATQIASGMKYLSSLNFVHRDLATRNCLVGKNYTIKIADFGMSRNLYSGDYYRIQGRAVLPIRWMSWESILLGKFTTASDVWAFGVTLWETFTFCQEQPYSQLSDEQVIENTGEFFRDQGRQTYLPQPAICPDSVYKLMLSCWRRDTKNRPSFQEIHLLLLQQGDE

[13] = target: T2, Discoidin domain-containing receptor 2 (Homo sapiens); conditions: at 1 µM
[14] = target: Epidermal growth factor receptor (Homo sapiens) (UniProt P00533); conditions: at 0.1 µM
[15] = target: Epidermal growth factor receptor (Homo sapiens) (UniProt P00533); conditions: at 1 µM
[16] = tested on: Epidermal growth factor receptor (Homo sapiens), P00533 [L858R]; conditions: at 0.1 µM
[17] = tested on: Epidermal growth factor receptor (Homo sapiens), P00533 [L858R]; conditions: at 1 µM
[18] = tested on: Epidermal growth factor receptor (Homo sapiens), P00533 [L861Q]; conditions: at 0.1 µM
[19] = tested on: Epidermal growth factor receptor (Homo sapiens), P00533 [L861Q]; conditions: at 1 µM
[20] = tested on: Epidermal growth factor receptor (Homo sapiens), P00533 [T790M]; conditions: at 0.1 µM

Chain of Epidermal growth factor receptor (Homo sapiens), P00533 [L858R] (P00533 whole entry L858R): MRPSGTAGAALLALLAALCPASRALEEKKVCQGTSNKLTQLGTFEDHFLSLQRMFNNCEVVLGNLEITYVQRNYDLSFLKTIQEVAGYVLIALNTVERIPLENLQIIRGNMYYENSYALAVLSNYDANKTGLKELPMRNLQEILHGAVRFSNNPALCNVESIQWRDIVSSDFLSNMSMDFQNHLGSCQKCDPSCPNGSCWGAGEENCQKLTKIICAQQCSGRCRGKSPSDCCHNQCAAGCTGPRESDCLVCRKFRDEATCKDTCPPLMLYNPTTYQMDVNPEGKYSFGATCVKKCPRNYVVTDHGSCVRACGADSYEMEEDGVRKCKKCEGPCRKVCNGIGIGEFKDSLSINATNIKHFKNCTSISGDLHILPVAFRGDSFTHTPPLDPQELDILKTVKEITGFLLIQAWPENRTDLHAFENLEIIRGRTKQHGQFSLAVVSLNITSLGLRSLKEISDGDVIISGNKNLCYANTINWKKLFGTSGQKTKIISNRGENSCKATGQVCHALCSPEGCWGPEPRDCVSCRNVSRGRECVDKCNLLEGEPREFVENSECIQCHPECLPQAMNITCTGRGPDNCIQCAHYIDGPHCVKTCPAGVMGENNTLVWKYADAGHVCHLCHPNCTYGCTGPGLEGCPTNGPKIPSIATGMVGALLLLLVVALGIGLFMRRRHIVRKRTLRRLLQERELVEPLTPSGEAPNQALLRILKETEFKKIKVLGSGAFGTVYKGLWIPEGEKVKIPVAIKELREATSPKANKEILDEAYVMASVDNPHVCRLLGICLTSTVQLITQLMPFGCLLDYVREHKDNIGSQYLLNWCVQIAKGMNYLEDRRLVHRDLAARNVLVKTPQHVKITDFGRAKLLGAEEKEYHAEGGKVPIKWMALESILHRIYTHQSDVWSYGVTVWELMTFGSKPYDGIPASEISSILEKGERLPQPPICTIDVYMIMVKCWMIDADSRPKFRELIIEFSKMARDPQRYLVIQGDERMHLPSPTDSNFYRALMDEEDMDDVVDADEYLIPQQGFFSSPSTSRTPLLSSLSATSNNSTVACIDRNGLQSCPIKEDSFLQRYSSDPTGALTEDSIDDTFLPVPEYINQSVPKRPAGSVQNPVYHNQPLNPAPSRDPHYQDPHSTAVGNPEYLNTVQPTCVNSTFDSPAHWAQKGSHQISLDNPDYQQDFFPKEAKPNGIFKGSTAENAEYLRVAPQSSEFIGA
Chain of Tyrosine-protein kinase Blk (Homo sapiens) (P51451 2-505 limits assumed): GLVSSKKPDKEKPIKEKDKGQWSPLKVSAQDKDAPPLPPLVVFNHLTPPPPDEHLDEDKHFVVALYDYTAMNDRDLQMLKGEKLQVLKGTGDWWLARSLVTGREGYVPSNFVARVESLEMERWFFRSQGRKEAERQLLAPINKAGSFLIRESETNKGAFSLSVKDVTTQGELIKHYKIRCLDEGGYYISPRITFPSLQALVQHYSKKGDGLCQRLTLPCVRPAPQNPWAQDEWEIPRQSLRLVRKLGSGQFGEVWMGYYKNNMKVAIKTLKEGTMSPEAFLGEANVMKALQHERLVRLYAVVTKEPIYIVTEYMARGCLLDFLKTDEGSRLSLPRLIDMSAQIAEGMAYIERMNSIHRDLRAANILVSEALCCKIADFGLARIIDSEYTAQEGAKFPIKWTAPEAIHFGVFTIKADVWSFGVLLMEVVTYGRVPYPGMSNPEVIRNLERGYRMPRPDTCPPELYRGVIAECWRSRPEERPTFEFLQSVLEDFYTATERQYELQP
Chain of Tyrosine-protein kinase BTK (Homo sapiens) (Q06187 whole entry): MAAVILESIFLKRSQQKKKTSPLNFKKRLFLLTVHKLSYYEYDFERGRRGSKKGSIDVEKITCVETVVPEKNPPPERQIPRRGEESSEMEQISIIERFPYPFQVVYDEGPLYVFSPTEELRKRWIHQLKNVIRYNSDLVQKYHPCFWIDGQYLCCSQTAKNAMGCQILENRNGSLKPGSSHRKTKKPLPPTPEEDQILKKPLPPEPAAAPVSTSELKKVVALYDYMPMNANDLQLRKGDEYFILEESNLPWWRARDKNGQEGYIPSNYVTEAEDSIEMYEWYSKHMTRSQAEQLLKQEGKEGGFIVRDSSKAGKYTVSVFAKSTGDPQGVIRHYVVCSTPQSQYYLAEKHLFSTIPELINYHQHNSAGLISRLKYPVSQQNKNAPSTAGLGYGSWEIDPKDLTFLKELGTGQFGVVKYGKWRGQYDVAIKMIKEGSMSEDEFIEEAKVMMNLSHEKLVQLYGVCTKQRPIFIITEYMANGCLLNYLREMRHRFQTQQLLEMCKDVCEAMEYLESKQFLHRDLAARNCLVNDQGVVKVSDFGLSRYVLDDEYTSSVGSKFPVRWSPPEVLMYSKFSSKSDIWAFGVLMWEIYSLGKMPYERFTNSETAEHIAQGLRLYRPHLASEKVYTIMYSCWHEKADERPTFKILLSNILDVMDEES
Chain of Epidermal growth factor receptor (Homo sapiens), P00533 [L861Q] (P00533 whole entry L861Q): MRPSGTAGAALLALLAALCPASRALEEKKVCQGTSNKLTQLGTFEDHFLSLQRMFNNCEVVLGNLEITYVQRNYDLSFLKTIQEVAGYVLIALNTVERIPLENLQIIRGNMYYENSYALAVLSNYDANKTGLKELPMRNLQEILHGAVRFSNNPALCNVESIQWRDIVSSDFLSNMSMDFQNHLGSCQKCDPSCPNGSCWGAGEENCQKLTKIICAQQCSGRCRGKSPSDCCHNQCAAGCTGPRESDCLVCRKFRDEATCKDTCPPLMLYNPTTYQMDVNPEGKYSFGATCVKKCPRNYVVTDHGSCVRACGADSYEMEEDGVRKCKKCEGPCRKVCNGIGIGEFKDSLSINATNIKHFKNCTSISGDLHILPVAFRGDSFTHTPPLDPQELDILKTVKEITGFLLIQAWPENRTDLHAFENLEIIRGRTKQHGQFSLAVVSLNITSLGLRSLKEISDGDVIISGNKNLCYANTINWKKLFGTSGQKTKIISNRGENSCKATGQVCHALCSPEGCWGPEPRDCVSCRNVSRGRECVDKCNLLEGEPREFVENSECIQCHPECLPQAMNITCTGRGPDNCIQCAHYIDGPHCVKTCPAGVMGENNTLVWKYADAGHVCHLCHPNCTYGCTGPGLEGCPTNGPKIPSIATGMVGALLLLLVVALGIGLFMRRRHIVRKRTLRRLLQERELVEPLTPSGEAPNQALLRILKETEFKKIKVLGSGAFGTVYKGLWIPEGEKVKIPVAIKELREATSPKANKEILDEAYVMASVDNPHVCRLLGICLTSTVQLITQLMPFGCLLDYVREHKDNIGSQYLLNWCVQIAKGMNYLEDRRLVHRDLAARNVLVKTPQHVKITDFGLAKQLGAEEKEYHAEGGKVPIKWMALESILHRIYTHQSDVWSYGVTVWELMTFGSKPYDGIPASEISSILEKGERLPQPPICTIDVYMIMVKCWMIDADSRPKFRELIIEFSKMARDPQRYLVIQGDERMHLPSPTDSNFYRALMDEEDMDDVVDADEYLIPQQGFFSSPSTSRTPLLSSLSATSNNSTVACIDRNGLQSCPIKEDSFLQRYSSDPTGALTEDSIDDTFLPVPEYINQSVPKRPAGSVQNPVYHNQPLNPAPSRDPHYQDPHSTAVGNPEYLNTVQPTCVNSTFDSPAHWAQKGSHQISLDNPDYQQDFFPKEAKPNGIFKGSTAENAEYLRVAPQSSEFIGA
Chain of Tyrosine-protein kinase CSK (Homo sapiens) (P41240 2-450 limits assumed): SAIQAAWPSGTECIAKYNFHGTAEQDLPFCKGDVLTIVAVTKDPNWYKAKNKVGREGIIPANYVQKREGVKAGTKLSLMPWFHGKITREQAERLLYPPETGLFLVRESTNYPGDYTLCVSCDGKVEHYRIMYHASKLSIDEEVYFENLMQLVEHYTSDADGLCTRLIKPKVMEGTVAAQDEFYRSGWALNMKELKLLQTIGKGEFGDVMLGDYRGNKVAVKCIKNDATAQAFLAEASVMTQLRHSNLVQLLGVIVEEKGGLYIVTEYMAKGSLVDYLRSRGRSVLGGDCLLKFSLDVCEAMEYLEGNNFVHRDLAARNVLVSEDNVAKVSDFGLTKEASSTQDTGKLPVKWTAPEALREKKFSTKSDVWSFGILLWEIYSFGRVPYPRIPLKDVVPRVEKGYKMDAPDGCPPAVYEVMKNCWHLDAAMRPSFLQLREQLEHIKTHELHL
Chain of Tyrosine-protein kinase receptor UFO (Homo sapiens) (P30530 whole entry): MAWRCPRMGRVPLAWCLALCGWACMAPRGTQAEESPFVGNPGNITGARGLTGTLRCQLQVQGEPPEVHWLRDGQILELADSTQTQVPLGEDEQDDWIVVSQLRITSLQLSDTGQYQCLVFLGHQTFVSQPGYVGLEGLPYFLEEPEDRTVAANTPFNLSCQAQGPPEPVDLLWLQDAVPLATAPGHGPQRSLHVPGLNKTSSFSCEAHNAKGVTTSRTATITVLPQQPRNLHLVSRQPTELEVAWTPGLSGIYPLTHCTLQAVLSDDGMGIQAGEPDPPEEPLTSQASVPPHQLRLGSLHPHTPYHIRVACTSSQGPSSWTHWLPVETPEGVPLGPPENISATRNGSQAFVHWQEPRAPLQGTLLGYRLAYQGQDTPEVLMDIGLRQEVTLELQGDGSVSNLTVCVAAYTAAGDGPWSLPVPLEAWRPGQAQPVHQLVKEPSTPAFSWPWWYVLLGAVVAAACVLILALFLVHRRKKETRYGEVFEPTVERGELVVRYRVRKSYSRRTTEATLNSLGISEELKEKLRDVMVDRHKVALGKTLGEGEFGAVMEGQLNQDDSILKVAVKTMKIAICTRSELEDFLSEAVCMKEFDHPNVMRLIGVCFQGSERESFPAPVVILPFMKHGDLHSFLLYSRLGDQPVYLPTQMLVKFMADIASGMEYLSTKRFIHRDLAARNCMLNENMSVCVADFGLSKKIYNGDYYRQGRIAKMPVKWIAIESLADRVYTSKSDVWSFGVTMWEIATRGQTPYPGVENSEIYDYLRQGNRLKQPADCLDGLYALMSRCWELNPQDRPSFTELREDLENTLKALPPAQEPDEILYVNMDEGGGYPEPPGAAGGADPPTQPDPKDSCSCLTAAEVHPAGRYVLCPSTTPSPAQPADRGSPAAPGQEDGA

Compound	inhibition [1]	inhibition [2]	inhibition [3]	inhibition [4]	inhibition [5]	inhibition [6]	inhibition [7]	inhibition [8]	inhibition [9]	inhibition [10]	inhibition [11]	inhibition [12]	inhibition [13]	inhibition [14]	inhibition [15]	inhibition [16]	inhibition [17]	inhibition [18]	inhibition [19]	inhibition [20]
CS(=O)(=O)CCNCc1cc(-c2cc3c(Nc4ccc(OCc5cccc(F)c5)c(Cl)c4)ncnc3s2)cs1	-6.81%	2.61%	5.05%	3.9%	7.31%	1.27%	5.98%	-1.08%	0.76%	1.58%	4.58%	4.67%	6.01%	61.5%	83.7%	18.1%	61.2%	31.4%	57.8%	0.98%
COc1ccc(C2=C(N3CCc4ccccc43)C(=O)NC2=O)cc1	-4.91%	3.71%	2.94%	-1.14%	5.15%	6%	5.72%	1.91%	0.84%	7.99%	9.3%	1.75%	1.87%	1.18%	3.59%	7.35%	7.13%	4.49%	6.05%	3.62%
COc1ccc2ncn(-c3cc(O[C@H](C)c4ccccc4Cl)c(C(N)=O)s3)c2c1	-8.67%	-1.08%	-2.12%	3.14%	4.61%	-0.06%	4.71%	-4.3%	-3.34%	4.64%	4.14%	1.2%	0.87%	-5.57%	-2.35%	0.76%	6.08%	3.26%	1.91%	1.16%
COc1cc(Nc2ncc3c(C)nc(-c4cccc(Oc5ccccc5)c4)n3n2)cc(OC)c1OC	4.22%	0.63%	4.56%	0.46%	4.17%	1.26%	1.89%	1.08%	1.57%	4.01%	0.83%	1.95%	0.6%	-0.83%	3.44%	2.38%	1.65%	0.98%	-0.89%	1.28%
COc1cc(N2CCN(C(C)C)CC2)ccc1Nc1nc(Nc2ccc(F)cc2C(=O)NC[C@@H](O)CO)c2cc[nH]c2n1	7.75%	-1.34%	0.03%	3.82%	4.34%	4.82%	7.68%	-2.66%	-4.6%	5.74%	6.92%	0.31%	1.21%	-0.53%	0.84%	0.89%	11.2%	5.68%	8.58%	4.54%
NC(=O)Cc1ccccc1Oc1nccc(-c2c(-c3ccc(F)cc3)ncn2C2CCNCC2)n1	1.68%	1.46%	2.66%	7.68%	3.56%	2.9%	1.21%	1.29%	0.76%	0.51%	0.29%	0.48%	0.75%	2.22%	4.51%	2.34%	8.03%	1.25%	-0.04%	0.99%
O=C(Nc1n[nH]c2nc(-c3ccco3)ccc12)C1CC1	5.23%	0.69%	5.1%	-0.85%	1.83%	2.56%	1.59%	0.36%	0.7%	0.84%	4.82%	5.94%	7.53%	2.44%	4.53%	-0.69%	4.35%	1.04%	1.77%	0.31%
O=C(NCC1CC1)c1ccc(-c2cccc(C(=O)NC3CC3)c2)cc1	-0.85%	1.41%	3.43%	-3.65%	3.29%	0.45%	3.3%	1.12%	1.69%	1.29%	-3.57%	4.92%	7.61%	1.39%	0.85%	2.42%	-2.6%	-0.16%	-2.26%	0.88%
C#Cc1cccc(Nc2ncnc3ccc(OCCCCNCCS(C)(=O)=O)cc23)c1	-7.98%	2.28%	3.96%	3.24%	5.57%	6.2%	10.2%	-3.76%	1.2%	3.24%	8.24%	4.72%	9.88%	75.9%	85.4%	96.8%	97.7%	91.7%	97.6%	3.8%
CN1CCN(CCCNc2nc3ccc(Oc4ccc(NC(=O)Nc5cc(C(F)(F)F)ccc5F)cc4)cc3[nH]2)CC1	27.5%	-2.37%	-2.3%	-1.87%	2.63%	-0.99%	1.35%	-3.09%	1.43%	-0.95%	-3.31%	73.9%	83.6%	-3.44%	0.24%	1%	0.13%	0.67%	-4.02%	0.51%
COc1cc(C)c(N(C)C(=O)CN(C)C)cc1Nc1nc(Nc2cccc(F)c2C(N)=O)c2cc[nH]c2n1	3.71%	-3.28%	-1.84%	-1.82%	2.46%	0.54%	1.53%	-1.73%	-2.02%	1.1%	-1.53%	0.29%	0.56%	-4.88%	-1.47%	-1.11%	1.56%	1.84%	-2.41%	0.93%
Fc1ccc(-c2ncn(C3CCNCC3)c2-c2ccnc(Oc3ccc(F)c(F)c3)n2)cc1	-4.58%	-1.88%	-2.13%	3.36%	3.49%	2.61%	5.39%	-4.19%	-4.23%	2.54%	2.38%	1.67%	2.09%	-3.12%	-0.79%	1.05%	7.57%	3.65%	4.21%	1.53%
Fc1ccc(-c2c(-c3ccncc3)nc3n2CCS3)cc1	-2.08%	-2.78%	-0.74%	1.44%	0.74%	4.76%	4.76%	-5.15%	-4.99%	3.65%	5.05%	0.56%	-0.39%	-4.84%	-0.06%	3.61%	22.2%	1.81%	1.46%	1.14%
CN(C)CCCNc1nccc(-c2c(-c3ccc(F)cc3)nn3cc(C(F)(F)F)ccc23)n1	3.68%	-1.5%	-0.77%	-2.3%	3.77%	2.2%	4.39%	-3.09%	-2.3%	2.44%	-0.64%	5.29%	11.1%	-2.27%	1.24%	0.77%	2.36%	1.57%	-2.56%	1.53%
COC(=O)Nc1nc2ccc(Sc3ccc(NC(=O)Nc4cc(C(F)(F)F)ccc4F)cc3)cc2[nH]1	10.9%	0.49%	2.36%	3.33%	-0.17%	1.16%	1.4%	2.12%	2.1%	1.7%	7.52%	56.3%	83.5%	-0.94%	2.67%	-0.44%	2.71%	2.04%	0.54%	0.63%
